Only some compounds are listed: those with a hit (about 4.5% of all), similar ones and a draw of the others.
SKKanGAS inh = blocks kanamycin growth of S. pyogenes SKKanGAS strain | BacTiter-Glo, 6 h | inhibition, % at 7.5 µM | hit rate 1.3% among 300,000;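 active means mean replicate score, as percent of positive control median, at least 50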;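 further: strain carries kanamycin resistance gene driven by streptokinase promoter and grows in 40 µg/ml kanamycin; loss of luminescence reflects streptokinase promoter inhibition or plain growth inhibition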
tim23-1 inh = inhibits growth of tim23-1 mutant yeast; S. cerevisiae tim23-1 growth, BacTiter-Glo luminescence, 24 h; inhibition, % at 20 µM; hit rate 1.3% among 330,000;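 active means growth inhibition of the mutant yeast at or above 50%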;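 further: temperature-sensitive mutant grown at 25 °C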
TIM10 inh = inhibits growth of TIM10 yeast strain | S. cerevisiae TIM10 strain growth, BacTiter-Glo luminescence, 24 h | inhibition, % at 10 µM | hit rate 1.4% among 330,000;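 active means inhibition of 40% or more at the single tested concentration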;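 further: wild-type TIM10 isogenic control strain grown at permissive 25 °C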
PfHsp90 yeast 2 = inhibits growth of yeast expressing Plasmodium falciparum Hsp90; S. cerevisiae expressing PfHsp90, BacTiter-Glo ATP, 48 h; yeast lacking PDR1 and PDR3 efflux regulators; inhibition, % at 9.4 µM; hit rate 0.32% among 310,000;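 active means every replicate shows inhibition above about 80%, whatever the replicate mean, limit read from the data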
tim10-1 inh = tim10-1 yeast growth inhibition; S. cerevisiae tim10-1 ts strain growth, BacTiter-Glo, 24 h; inhibition, % at 20 µM; hit rate 2.2% among 330,000;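 active means inhibition of at least 40%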;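 further: mutant grown at 25 °C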
NLRP3 yeast inh = inhibitors of NALP3 inflammasome in yeast; Yeast reconstituted NLRP3/ASC/caspase-1, beta-gal luminescence, 24 h; inhibition, % at 10 µM; hit rate 0.39% among 330,000; AID 2825;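 active means inhibition of 50% or more; inactive means inhibition below 50%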
tim23-1 confirm = confirmation of tim23-1 mutant yeast growth inhibitors; shares compounds with tim23-1 inh; S. cerevisiae tim23-1 growth, BacTiter-Glo luminescence, 24 h; inhibition, % at 20 µM; hit rate 83% among 4,400; AID 463218;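 active means inhibition above about 39% in either of two replicate wells at 20 µM, limit read from the data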;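 further: temperature-sensitive tim23-1 mutant grown at 25 °C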
Each line names hits and unclear results; the compound was inactive in the other large screens (follow-up assays come after a bar, where shown).

Cc1[nH]c2ccc(OC(F)(F)F)cc2c1CCNCc1ccc(Cl)cc1	tim23-1 inh 65.6 | tim23-1 confirm inactive
Cc1oc(-c2ccccc2)nc1CN1C(=O)C(C)N=C(c2ccccc2F)c2cc(Cl)ccc21 (configuration not stated)	tim23-1 inh 52.3 | tim23-1 confirm 57.0
Nc1ccc(N=Nc2ccccc2)cc1	none
CCCc1nc2ccccc2c(=O)n1-c1cccc(OC)c1	tim23-1 inh 83.1 | tim23-1 confirm inactive
Cc1cc(N=Nc2ccccc2C)ccc1N	tim23-1 inh 63.5 | tim23-1 confirm inactive
C[C@@]12N[C@@H](Cc3ccccc31)c1ccccc12	none
COC(=O)C1=C(c2cccc(C#N)c2)C[C@@H]2CC[C@H]1N2C(=O)N1CCCCC1	none (no result: SKKanGAS inh)
Cc1[nH]c2ccc(OC(F)(F)F)cc2c1CCNCc1cccc([N+](=O)[O-])c1	none
COc1ccc(-n2c(/C=C/c3ccc4c(c3)OCO4)nc3ccccc3c2=O)cc1	tim23-1 inh 50.3 | tim23-1 confirm 44.7
CN1C(=O)C(=Cc2ccccc2OS(=O)(=O)c2ccccc2)C(=O)N(C)C1=O	tim23-1 inh 76.5 | tim23-1 confirm 73.0
COCCCNP1(=O)OCC(C)([N+](=O)[O-])CO1 (configuration not stated)	none (no result: SKKanGAS inh, tim23-1 inh, TIM10 inh, tim10-1 inh, NLRP3 yeast inh)
CCCc1nc2ccccc2c(=O)n1-c1ccc(OC)cc1	none

Bioassay records from PubChem.
